Source: PubChem BioAssay (NCI)
This is part of a sample that, as a whole, favours compounds with a hit. Of some 83,000 tested, about 20% had one in any assay.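 Testing used 96-well plates and a 48-hour single-concentration exposure. Example: -40 means 40% of the starting cells died.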 The source made the active and inactive calls. Rule for the calls: active = growth percent below 10; inactive = the rest.

Assays:
Assay in all cases: NCI-60 one-dose screen, 48 h (100 = growth as untreated, 0 = no growth, -100 = all killed)
[1] = test system: T-47D breast; conditions: 10 µM unless noted
[2] = test system: BT-549 breast; conditions: 10 µM unless noted
[3] = test system: MDA-MB-435 melanoma; conditions: 10 µM unless noted
[4] = test system: SW-620 colon; conditions: 10 µM unless noted
[5] = test system: MCF7 breast; conditions: 10 µM unless noted
[6] = test system: HCT-116 colon; conditions: 10 µM unless noted
[7] = test system: HCC-2998 colon; conditions: 10 µM
[8] = test system: KM12 colon; conditions: 10 µM unless noted

Measured: growth

Cc1cc(Nc2cc(N3CCN(C)CC3)nc(/C=C/c3ccccc3)n2)n[nH]1
active: [1] -24.7% | [2] 8.9% | [3] 6.58% | [4] 0.289% | [5] 0.852% | [6] 0.937% | [7] -61.5% | [8] -16.9%

CNC(=O)c1cc(Oc2ccc(NC(=O)Nc3cc(C(C)(C)C)nn3-c3ccc4ncccc4c3)c(F)c2)ccn1
active: [1] -17.7% | [2] -38.2% | [3] -88% | [4] -0.427% | [5] -6.46% | [6] -51.8% | [7] -31.5% | [8] -23.8%

CCN(CC)CCOc1ccc(/C(=C(\C)c2ccc(Cl)cc2)c2ccc(Cl)cc2)cc1
inactive: [1] 55.2% | [2] 85.2% | [3] 87.1% | [4] 30.8% | [5] 34.8% | [6] 47% | [7] 93.6% | [8] 40.3%

COc1cc(NCCN(CC(C)C)CC(C)C)c2ncc(C)cc2c1
inactive: [1] 20.3% | [2] 88.7% | [4] 68.1% | [6] 31.8% | [7] 85.6% | [8] 68.6%
active: [3] -76.4% | [5] 2.66%

COc1cccc(Nc2ncnn3ccc(CN4CC[C@@H](N)[C@H](O)C4)c23)c1
inactive: [2] 48.3% | [3] 75.6% | [4] 88.4% | [5] 58.8% | [6] 21.9% | [7] 77.1% | [8] 14.1%
active: [1] -1.78%

O=C(/C=C/c1ccc2c(c1)OCO2)c1c(O)c2ccccc2oc1=O
inactive: [1] 89% | [2] 95.8% | [3] 104% | [4] 128% | [5] 88.9% | [6] 86.9% | [7] 112% | [8] 93.6%

COc1ccc(C2CC(=O)c3c(O)c(OC)c(OC)c(OC)c3O2)cc1O (centres undefined)
active: [3] -46.9% | [6] 7.57%
inactive: [1] 65.9% | [2] 64.6% | [4] 20.2% | [5] 24.8% | [7] 12.7% | [8] 12.5%

C/C=C/C=N/NC(=S)Nc1ccccc1
inactive: [1] 111% | [2] 96.5% | [3] 109% | [4] 121% | [5] 86% | [6] 97.9% | [7] 104% | [8] 98.6%

CCOC(=O)C1=C(C)N=C2Sc3cc(OC(F)(F)F)ccc3N2[C@H]1c1ccccn1
inactive: [1] 25.1% | [2] 59.4% | [3] 51.1% | [4] 23.6% | [5] 41.3% | [6] 24.2% | [7] 69.4% | [8] 32.3%

Cc1cc(C)n(CC(=O)Nc2ccc(-c3nc4ccccc4s3)cc2)n1
inactive: [1] 93.3% | [2] 115% | [3] 107% | [4] 113% | [5] 26.6% | [6] 107% | [7] 92.9% | [8] 100%

Cn1cnc(-c2cc3nccc(Oc4ccc(NC(=S)NC(=O)Cc5ccccc5)cc4F)c3s2)c1
inactive: [1] 65.8% | [2] 77.3% | [3] 93.2% | [4] 76.7% | [5] 79.5% | [6] 78.8% | [7] 104% | [8] 21.8%

CCc1nc2cc(/C=C/C(=O)NO)ccc2c(=O)n1CCc1ccc(F)cc1
inactive: [2] 23.8% | [3] 17.3% | [5] 10.2% | [7] 32.4% | [8] 12%
active: [1] -0.122% | [4] 6.35% | [6] 3.23%

C=CC(=O)Nc1cccc(Nc2nc(Nc3ccc(N4CCN(C(C)=O)CC4)cc3OC)ncc2C(F)(F)F)c1
inactive: [2] 19.7% | [3] 23.1% | [6] 12% | [7] 34.7% | [8] 15.7%
active: [1] -5.01% | [4] 2.57% | [5] 4.41%

C[C@@H]1COC(Nc2ccc3ncnc(Nc4ccc(OCc5nccs5)c(Cl)c4)c3c2)=N1
active: [1] -17.5% | [2] 1.81%
inactive: [3] 50.1% | [4] 76.8% | [5] 45.1% | [6] 30.1% | [7] 46.9% | [8] 18.5%

COc1cnc2c(c1)C(=O)c1c-2n(CCCn2ccnc2)c(=O)c2cc(Cl)ccc12
active: [1] -1.88% | [5] 7.47% | [6] -20.7% | [8] 9.84%
inactive: [2] 13.2% | [3] 11% | [4] 20.1% | [7] 31.6%

O=C(NOCCO)c1cc(CN2OCCCC2=O)c(F)c(F)c1Nc1ccc(I)cc1F
inactive: [1] 67.6% | [2] 80.5% | [3] 36.9% | [4] 24.1% | [5] 88.7% | [6] 13.9% | [8] 26.6%
active: [7] -18.6%

CN(C)C/C=C/C(=O)Nc1cc2c(Nc3ccc(F)c(Cl)c3)ncnc2cc1O[C@H]1CCOC1
active: [1] -6.55% | [2] -1.8% | [3] 2.71% | [4] -22.6% | [5] 3.59% | [6] -59.8% | [7] -71% | [8] -0.867%

COC(=O)Nc1nc2ccc(C(=O)c3ccc(N(C)C4COC4)cc3)cc2[nH]1
inactive: [1] 57.5% | [4] 28.5% | [5] 16.3% | [7] 11% | [8] 15.7%
active: [2] 9.02% | [3] -25.5% | [6] 7.08%

CC[C@@H]1C(=O)N(C)c2cnc(Nc3ccc(C(=O)NC4CCN(C)CC4)cc3OC)nc2N1C1CCCC1
active: [1] -7.47% | [3] 2.22% | [5] 7.63% | [6] 0.114% | [7] -28.6%
inactive: [2] 17.5% | [4] 12.3% | [8] 12.9%

CC(N)C(Cc1ccccc1)c1ccc(Cl)cc1 (centres undefined)
inactive: [1] 75.5% | [2] 88.4% | [3] 94.1% | [4] 88.9% | [5] 90.3% | [6] 78.8% | [7] 84.5% | [8] 98.9%

Clc1ccc2c(NCCCNCc3ccc4c(c3)OCO4)ccnc2c1
inactive: [2] 51.5% | [4] 28.9% | [5] 31.5% | [6] 36.5% | [8] 65.4%
active: [1] -0.471% | [3] -34.6% | [7] 5.99%

COC(=O)[C@@H](OC)[C@@H]1Cc2cc3cc(OC4CC(OC5CC(O)C(O)C(C)O5)C(O)C(C)O4)c(C)c(O)c3c(O)c2C(=O)[C@H]1OC1CC(OC2CC(OC3CC(C)(O)C(O)C(C)O3)C(O)C(C)O2)C(O)C(C)O1 (some centres undefined)
active: [1] 4% | [2] -32.9% | [3] -62.4% | [4] 8.04% | [5] 8.9% | [6] 3.51% | [7] -32.9% | [8] 1.5%

CC(C)[C@@H]1CC[C@]2(CO2)[C@@H]2C(=O)OCC(C(=O)O)=C[C@H]21
active: [2] -5.36% | [3] -6.19% | [4] 5.52% | [6] 3.63% | [7] 4.07% | [8] 2.53%
inactive: [1] 12.3% | [5] 45.3%

C=C1CC[C@@H]2[C@](C)(COC(C)=O)[C@H](OC(C)=O)CC[C@@]2(C)[C@@H]1C/C=C1/C(=O)OC[C@H]1OC(C)=O
inactive: [1] 42.8% | [2] 27.4% | [3] 33.1% | [5] 22.9% | [7] 67.3% | [8] 52.8%
active: [4] -21.9% | [6] -37.3%

C[C@@H](NC(=O)c1ncnc(N)c1Cl)c1ncc(C(=O)Nc2cc(C(F)(F)F)c(Cl)cn2)s1
inactive: [1] 92.2% | [2] 110% | [3] 39.3% | [4] 56.9% | [5] 96.2% | [6] 25.3% | [7] 69.4% | [8] 75.1%

COc1cc2ncnc(Nc3ccc(O)cc3)c2cc1OC
inactive: [1] 53.9% | [2] 80% | [3] 91.6% | [4] 112% | [5] 90.4% | [6] 75.3% | [7] 100% | [8] 89.7%

Nc1cc(C(F)(F)F)c(-c2cc(N3CCOCC3)nc(N3CCOCC3)n2)cn1
active: [1] -42.9% | [2] -2.66% | [3] -62.3% | [4] 0.981% | [5] -7.62% | [6] -25.4% | [7] -52.9% | [8] -1.19%

C=CCN(/C=C1/C(=O)O[C@H](COC)[C@@]2(C)C1=C(O)C(=O)C1=C2[C@H](OC(C)=O)C[C@]2(C)C(=O)CC[C@@H]12)CC=C
inactive: [3] 21.4% | [4] 39.8% | [5] 11.8% | [6] 14.6% | [8] 22.4%
active: [1] -10.6% | [2] -7.68% | [7] -20.4%
